# In the supplement of paper PMC10498489:
# The campaign covered roughly 2,300 compounds. About 330 (14%) showed activity.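 The calls were made as follows: active = median modified Z-score above 1.96; inactive = 1.96 or below.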 The list is a sample of the results.
# Test system: HepG2 Srxn1-GFP reporter cells (+30 nM CDDO-Me)
# Assay: Srxn1-GFP intensity median modified Z-score relative to plate median; higher = stronger NRF2 / oxidative stress reporter activation, active = hit call of the paper
# Conditions: 10 µM; exposure time: 24h
# Outline: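 Per-cell cytoplasmic GFP was measured on confocal images of formaldehyde-fixed, Hoechst-stained HepG2 Srxn1-GFP BAC reporter cells, excluding images with fewer than 100 cells. Before this, the cells (20,000 per well, 96-well plates) were co-exposed for 24 h to compound at 10 μM and an NRF2 activator at 30 nM with ≤0.1% DMSO, in three replicate plates. Each value is the median over replicates of the per-plate modified Z-score of GFP intensity. That score was scaled with 1.4826 × median absolute deviation.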
row,Compound,Srxn1-GFP intensity median modified Z-score
1,O=C1CCCC2C3C[C@H](CN12)[C@@H]1CCCCN1C3 (stereo not given in full) [euspeclibcmpd1695],-0.101 (inactive)
2,CCC(=O)O[C@H]1CCC2C3CC=C4CC(=O)CC[C@]4(C)C3CC[C@@]21C (stereo not given in full) [euspeclibcmpd7],0.269 (inactive)
3,C[N+]1(C)C2CCC1CC(OC(=O)C(CO)c1ccccc1)C2 (stereo not given) [euspeclibcmpd790],-0.464 (inactive)
4,CN1CCCCC1c1ccc(-c2cccnc2)nc1 (stereo not given) [euspeclibcmpd1697],-0.301 (inactive)
5,C[N+]12CCC(CC1)C(OC(=O)C(O)(c1ccccc1)c1ccccc1)C2 (stereo not given) [euspeclibcmpd67],0.0285 (inactive)
6,O=P1(N(CCCl)CCCl)NCCCO1 (stereo not given) [euspeclibcmpd2335],-0.33 (inactive)
7,N=c1nc[nH][nH]1 [euspeclibcmpd1771],-0.334 (inactive)
8,COc1ccc(C(=O)N2CCCC2=O)cc1 [euspeclibcmpd835],1.03 (inactive)
9,NC(Cc1ccc(N(CCCl)CCCl)cc1)C(=O)O (stereo not given) [euspeclibcmpd181],0.947 (inactive)
10,COc1cc2c(cc1OC)C1C(=O)c3ccc4oc(C(C)C)cc4c3O[C@@H]1CO2 (stereo not given in full) [euspeclibcmpd1384],0.895 (inactive)
11,COc1cc2c(cc1OC)C1C(=O)c3ccc4c(c3O[C@@H]1CO2)CC(C(C)C)O4 (stereo not given in full) [euspeclibcmpd1349],54.1 (active)
12,COc1cc2c(cc1OC)-c1c(oc3c4c(ccc3c1=O)OC(C(C)C)C4)CO2 (stereo not given) [euspeclibcmpd1802],-0.169 (inactive)
13,C=C(C)[C@H]1Cc2c(ccc3c2O[C@@H]2COc4cc(OC)c(OC)cc4C2C3=O)O1 (stereo not given in full) [euspeclibcmpd1688],63.1 (active)
14,C=C(C)C1Cc2c(ccc3c(=O)c4c(oc23)COc2cc(OC)c(OC)cc2-4)O1 (stereo not given) [euspeclibcmpd1633],0.389 (inactive)
15,CCC1(c2ccc(N)cc2)CCC(=O)NC1=O (stereo not given) [euspeclibcmpd20],-0.169 (inactive)
16,C[C@]12CCC(=O)C=C1CCc1ccc(O)cc12 [euspeclibcmpd2145],-0.0198 (inactive)
17,NC(=O)c1cc([N+](=O)[O-])cc([N+](=O)[O-])c1 [euspeclibcmpd211],1.85 (inactive)
18,CC(=O)O[C@H]1CC[C@@]2(C)C(=CCC3C2CC[C@]2(C)C(=O)CCC32)C1 (stereo not given in full) [euspeclibcmpd1015],-0.448 (inactive)
19,CC1[C@H](C)OC(=O)CC(O)CC(O)CC(O)CCC(O)C(O)C[C@]2(O)CC(O)C(C(=O)O)C(CC(OC3O[C@H](C)[C@@H](O)[C@H](N)[C@@H]3O)/C=C/C=C/C=C/C=C/CC/C=C/C=C/[C@H](C)[C@H]1O)O2 (stereo not given in full) [euspeclibcmpd218],0.964 (inactive)
20,c1ccc2c(c1)OCC(C1=NCCN1)O2 (stereo not given) [euspeclibcmpd1238],0.16 (inactive)

row,Compound,Srxn1-GFP intensity median modified Z-score
1,COc1cccc([C@]2(O)CCCC[C@H]2CN(C)C)c1 [euspeclibcmpd765],-0.221 (inactive)
2,NC(=O)C[S+]([O-])C(c1ccccc1)c1ccccc1 (stereo not given) [euspeclibcmpd2299],0.327 (inactive)
3,O=C1C=C2C=CC3C[C@@]2(O1)[C@H]1CCCCN31 [euspeclibcmpd1211],9.38 (active)
4,CC1NCCc2cc(O)c(O)cc21 (stereo not given) [euspeclibcmpd2171],-0.549 (inactive)
5,CC[C@H]1C2CC3[C@@H]4N(C)c5ccccc5[C@]45C[C@@H](C2C5O)N3[C@@H]1O (stereo not given in full) [euspeclibcmpd1044],-0.296 (inactive)
6,Cc1[nH]c2ccccc2c1CN(C)C [euspeclibcmpd2173],-0.24 (inactive)
7,CN1C2C[C@H](OC(=O)C(CO)c3ccccc3)C[C@H]1[C@H]1OC21 (stereo not given in full) [euspeclibcmpd266],-0.44 (inactive)
8,Cc1cccc(C)c1N=C1NCCCS1 [euspeclibcmpd416],-0.674 (inactive)
9,C=C/C=C\CC1=C(C)C(OC(=O)C2[C@@H](C=C(C)C)C2(C)C)CC1=O (stereo not given in full) [euspeclibcmpd1257],2.3 (active)
10,CCOC(=O)C1C(C=C(C)C)C1(C)C (stereo not given) [euspeclibcmpd1522],0.0825 (inactive)
11,CC(C)=CC1C(C(=O)OCc2cccc(Oc3ccccc3)c2)C1(C)C (stereo not given) [euspeclibcmpd1161],-0.28 (inactive)
12,O=C(O)CCCc1ccc(N(CCCl)CCCl)cc1 [euspeclibcmpd51],-0.412 (inactive)
13,C=C[C@H]1C[N@@]2CC[C@H]1C[C@H]2[C@H](O)c1ccnc2ccccc12 [euspeclibcmpd2388],-0.0385 (inactive)
14,O=[N+]([O-])O[C@H]1CO[C@H]2[C@@H]1OC[C@H]2O[N+](=O)[O-] [euspeclibcmpd166],-0.506 (inactive)
15,O=[N+]([O-])O[C@@H]1CO[C@H]2[C@@H]1OC[C@@H]2O [euspeclibcmpd605],3.27 (active)
16,Cc1cc(OC(=O)N2CCCCC2)c(C(C)C)cc1[N+](C)(C)C [euspeclibcmpd1842],0.636 (inactive)
17,COc1ccc(O)c(C(C)(C)C)c1 [euspeclibcmpd2212],0.639 (inactive)
18,O=C1c2ccccc2-c2cccc3cccc1c23 [euspeclibcmpd1379],0.148 (inactive)
19,C=C(C)c1cc2cc(C(C)=O)c(O)cc2o1 [euspeclibcmpd1716],10.1 (active)
20,O=C(O)CCCO [euspeclibcmpd2162],-0.552 (inactive)
